Among the data in PubChem BioAssay (NCATS) are Potency values, retold here.

Results filed as inconclusive are left out. Values without a mark were called inactive. Activity calls are given as the source filed them.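 How the source made its calls: active means dose-dependent loss of cell ATP signal giving a full or clear fitted curve, ranked by lower potency value; inconclusive means weak partial curve or response only at the top dose; inactive means no loss of viability signal.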
Potency means the concentration at half of the fitted maximal effect.

This test in a line: Cell Viability - Jurkat (AID 426).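 Further: cells exposed to compound for 40 hours at 37 °C before ATP read.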 The note with it: qHTS. The source says: NIH Chemical Genomics Center [NCGC]
NIH Molecular Libraries Screening Centers Network [MLSCN]
National Institutes of Environmental Health Sciences [NIEHS]
National Toxicology Program [NTP]
We have developed a 1536-well cell-based assay for quantitative high throughput screening (qHTS) against a number of cell lines to determine in vitro cytotoxicity of small molecules. This particular assay uses the Jurkat cell line (Clone E6-1) which is derived from the human T cell leukemia.
NCGC Assay Protocol Summary:
The CellTiter-Glo luminescent cell viability assay (Promega) is a homogeneous method to measure the number of viable cells in culture. The end point readout of this assay is based on quantitation of intracellular ATP, an indicator of metabolic activity, using the luciferase reaction. Luciferase catalyzes the oxidation of beetle Luciferin to oxyluciferin and light in the presence of ATP. The luminescent signal is proportional to amount of ATP present.
Using the CellTiter-Glo luminescent cell viability assay, the amount of cellular ATP was measured in the Jurkat cell line with complete culture medium following compound treatment for 40 hours. The assay was performed in opaque white Kalypsys 1536-well plates. In the screen, tamoxifen and doxorubicin were used as positive controls. Library compounds were measured for their ability to cause acute toxicity in the cell line, as reflected by a decrease in intracellular ATP levels, in a concentration-dependent manner. […] AC50 values were determined from concentration-response data modeled with the standard Hill equation.
qHTS protocol for CellTiter Glo Jurkat cellular assay
[Step] [Parameter] [Value] [Description]
1. Reagent; 5 uL; 5000 Jurkat cells/well
3. Controls; 23 nL; Tamoxifen 0.34 uM to 100 uM & Doxorubicin 0.02 nM to 100 uM
4. Time; 40 hr; 37 °C incubation
5. Reagent; 5 uL; CellTiter Glo reagent
6. Time; 20 min; Room Temperature
7. Detection; Luminescence; Viewlux plate reader
Keywords: cell viability, cytotoxicity, Jurkat cell line, luminescence, NTPHTS, NTPHTS_NCGC, NIEHS, EPA, DSSTox, MLSMR, MLSCN, NIH Roadmap, qHTS, NCGC
Consider `O=[N+]([O-])c1ccc(Cl)c(Cl)c1`, for which the Potency is above 92 µM.
Under `C/C=C/c1ccc2c(c1)OCO2` stands above 92 µM; under `O=C1C(Cl)=C(Cl)C(=O)C(Cl)=C1Cl`, 9.41 µM (active).
The same measure for `Clc1nc(Cl)nc(Cl)n1`: above 92 µM; for `CC(C)(C)OO`: above 92 µM; for `c1ccc(OP(Oc2ccccc2)Oc2ccccc2)cc1`: above 92 µM.
For the compound `OCC(Br)CBr` (stereo not given), the Potency is above 92 µM.
The same measure for `S=C=Nc1cccc2ccccc12`: above 92 µM; for `OCC1CO1` (stereo not given): above 92 µM; for `CCCCOCCOP(=O)(OCCOCCCC)OCCOCCCC`: above 92 µM.
Take `COc1ccc(N)cc1`: the Potency was above 92 µM.
Under `CC(=O)[O-].CC(=O)[O-].O.O.O.[Pb+2]` stands above 92 µM; under `c1ccc(N=Nc2ccccc2)cc1`, 47.9 µM (active); under `CCNc1nc(Cl)nc(NC(C)C)n1`, above 92 µM.
The same measure for `c1ccc(-c2ccccc2)cc1`: above 92 µM; for `Cc1ccc([N+](=O)[O-])cc1C`: above 92 µM; for `CC(C)(OO)c1ccccc1`: 28.3 µM (active).
Under `ClC(Cl)=C(c1ccc(Cl)cc1)c1ccc(Cl)cc1` stands above 92 µM; under `C=CC(=C)C`, above 92 µM.
Consider `ClC(Cl)=C(Cl)C(Cl)=C(Cl)Cl`, for which the Potency is above 92 µM.
The same measure for `CCC[CH2][Sn]([Cl])([Cl])[Cl]`: above 92 µM; for `Cc1cccc([N+](=O)[O-])c1`: above 92 µM; for `CCOc1ccc(N)cc1`: above 92 µM.
The same measure for `O=NN(CCO)CCO`: above 92 µM; for `COC1=CC(=O)OC(CCc2ccccc2)C1` (stereo not given): above 92 µM.
The same measure for `BrCCBr`: above 92 µM; for `CCOP(=S)(OCC)Oc1ccc([N+](=O)[O-])cc1`: above 92 µM.
Regarding `CCCOC(=O)c1ccccc1C(=O)OCCC`, the Potency is above 92 µM.
The same measure for `CCCSC(=O)Cl`: above 92 µM; for `CCN(CC)c1ccccc1`: above 92 µM.
The same measure for `c1nc[nH]n1`: above 92 µM; for `Clc1ccc2ccccc2c1`: above 92 µM; for `ClCBr`: above 92 µM.
The same measure for `O=NN(c1ccccc1)c1ccccc1`: above 92 µM; for `CCSC(=O)Cl`: above 92 µM.
Take `C[N+](C)(C)Cc1ccccc1`: the Potency is above 92 µM.
Under `CC(Cl)Cl` stands above 92 µM; under `Cc1ccc(O)c(C)c1`, above 92 µM; under `O=[N+]([O-])c1cccc2ccccc12`, above 92 µM.
Under `Nc1ccc(Br)cc1` stands above 92 µM.
